Values joined by “and” are separate entries in the source; they are usually repeats but may differ in a detail not shown here. Equal entries are not always repeated. The panel holds about 83,000 compounds, 20% with a hit somewhere; the sample as a whole holds those more often.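 Cells were grown in 96-well plates and exposed to the test compound at a single concentration for 48 hours; results are reported as percent growth, with values below 10 considered active.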 Active and inactive are the calls of the source.

For the assay, the system named is HL-60(TB) leukemia. The experiment in a line: NCI-60 one-dose screen, 48 h (100 = growth as untreated, 0 = no growth, -100 = all killed). The settings on record: 10 µM unless noted. The method, then: Growth inhibition of the HL-60(TB) human tumor cell line is measured as a screen for anti-cancer activity. Cells are grown in 96 well plates and exposed to the test compound for 48 hours. Compounds are tested at a single concentration, which is 10^-5 M for most compounds. The reported endpoint is percent growth (GI% or GIPRCNT), where numbers from 0 - 100% represent growth inhibition, and numbers from -100% - 0 represent cell death. For example, a value of 40 represents 60% growth inhibition. A value of 0 means no net growth occurred over the course of the experiment. A value of -40 indicates 40% of cells at the beginning of the experiment died by the end of the experiment. A value of -100 means all cells are dead at the end of the experiment.
NCI-60 Human Tumor Cell Lines Screen was performed using the standard one-dose NCI protocol, which is described in more detail at https://dtp.cancer.gov/discovery_development/nci-60/default.htm.
Compounds with GIPRCNT values below 10 were considered active. Activity score was based on GIPRCNT using the following formula: […]
Score is 0 for GIPRCNT values of 100 or above, 50 for GIPRCNT values of 0, and 100 for GIPRCNT values of -100.
For the compound `Cc1nn(-c2ccccc2)c(Oc2ccc(Cl)cc2)c1/C=N\N=c1/sc2ccccc2n1C`, the growth was 78% (inactive). In the case of `Nc1c(C(=O)Nc2ccccc2C(F)(F)F)sc2nc3c(cc12)CCC3` it was 86.8% (inactive). For `CCCCCC(=O)OCC(=O)O[C@@H]1C[C@]2(C(C)C)O[C@@]1(C)[C@@H]1CC[C@@H](C)[C@H]1[C@@H]2OC(=O)/C=C/c1ccccc1`, the growth was 78.5% (inactive). In the case of `COc1ccccc1P(c1ccccc1OC)c1ccccc1OC` it was 101% (inactive); in that of `COc1cc(CN2CCC(N3CCCC3=O)c3ccccc32)cc(OC)c1OC` (stereo not given), 56.4% (inactive).

With `C=C(C)[C@@H]1CC[C@]2(CO)CC[C@]3(C)[C@H](CC[C@@H]4[C@@]5(C)C=C(C#N)C(=O)C(C)(C)[C@@H]5CC[C@]43C)[C@@H]12`, the growth is -26.1% (active). `CNC(C)[C@H]1CCC2C3CCC4C[C@@H](N(C)C(=O)c5ccccc5)CC[C@]4(C)C3CC[C@@]21C` (stereo not given in full): the growth is 14.9% (inactive).

As for `CCCCN(CCCC)CCCCCCCCCCO`, the growth is 95.1% (inactive).

With `O=C(O)C1CCCN1C(=O)OCc1ccccc1` (stereo not given), the growth is 102% (inactive). Consider `COc1ccc2nc(NCCCNCCO)c3sc4ccc(F)cc4c(=O)c3c2c1`, for which the growth is 25% (inactive).

`COc1cc(-c2nc3cc(Cl)c(Cl)cc3[nH]2)ccc1OCC(=O)NN`: the growth is 82% (inactive). The result for `COc1ccc(N)c2c1C(=O)c1ccccc1C2=O` reads 45.8% (inactive); that for `COc1ccc(/C=C/C(=O)c2ccc(Nc3ccnc4cc(Cl)ccc34)cc2)cc1`, 17.5% (inactive). The result for `O=C(/C=C/C=C/c1ccc2c(c1)OCO2)N/N=C\c1ccc(O)cc1O` reads -0.489% (active). `CC(=O)c1ccc(NCC(=O)Nc2ccccn2)cc1`: the growth was 109% (inactive). The result for `CC(C)NCCCCCNc1cc(O)cc2cccnc12` reads -43.6% (active); that for `CCOC(=O)c1c(C)nc2c(c1N)CC(=O)N2Cc1cc(F)cc(Cl)c1`, 79.1% (inactive). The result for `Cc1[nH]c2ccccc2c(=O)c1CC=C(Cl)Cl` reads 57.5% (inactive); that for `CCCCn1cnc2c(=O)[nH]cnc21`, 108% (inactive).

Take `COc1ccc(C(O)c2ccccc2)cc1` (stereo not given): the growth was 102% (inactive). For the compound `COc1ccc(NC(=O)CSc2nc3ccc(Cl)cc3c(=O)n2-c2ccccc2C(F)(F)F)c(OC)c1OC`, the growth is 105% (inactive). Consider `CC(=O)N1N=C(c2ccc(Cl)cc2)CC1c1cn(-c2ccccc2)nc1-c1ccc([N+](=O)[O-])cc1` (stereo not given), for which the growth is 121% (inactive). In the case of `CCOC(=O)C1=NN(c2ccccc2)C(=O)/C1=C\N1C(=O)CC(=O)NC1=S` it was 101% (inactive); in that of `Cc1ccc(-c2nc(N3CCNCC3)c3oc(-c4ccccc4)nc3n2)cc1`, -66.6% (active); in that of `C=C(C)[C@@H]1CC[C@]2(C(=O)N=C=S)CC[C@]3(C)[C@H](CC[C@@H]4[C@@]5(C)CCC(=O)C(C)(C)[C@@H]5CC[C@]43C)[C@@H]12`, -2.27% (active). In the case of `N#Cc1ccc(-c2ccc3c(c2)NC(=O)/C3=C\c2ccc[nH]2)cc1` it was 101% (inactive). Consider `CN1CCN(c2ccc(NC(=O)c3cncnc3Nc3ccc(OCc4ccccn4)c(Cl)c3)cc2)CC1`, for which the growth is -57.9% (active). In the case of `CC1(C)CC[C@]2(C(N)=O)CC[C@]3(C)C(=CC[C@@H]4[C@@]5(C)C/C(=C/c6ccncc6)C(=O)C(C)(C)[C@@H]5CC[C@]43C)[C@@H]2C1` it was -19.2% [100 µM] (active). In the case of `C[n+]1ccc(Nc2ccc(NC(=O)c3ccc(Nc4cc[n+](C)c5ccc(N)cc45)cc3)cc2)cc1` it was 82.3% (inactive). In the case of `N#CC(C#N)=NO` it was 104% (inactive); in that of `Cc1c(C(N)=O)sc2ncn(CC(=O)NN=C3CCCCC3)c(=O)c12`, 123% (inactive). With `CNC(=O)c1cc(Oc2ccc(NC(=O)Nc3ccc(Cl)c(C(F)(F)F)c3)cc2)ccn1`, the growth was -35.3% (active) and 23.3% (inactive). In the case of `Cc1cnc(N)nc1OCCNC(=O)c1cccc(-c2ccc(S(=O)(=O)Nc3ccc4c(c3)N(C(=O)C3CC3)CCC4)cc2)c1` it was 43.3% (inactive); in that of `O=c1[nH]nnc2cc(Cl)ccc12`, 108% (inactive) and 100% (inactive). The result for `O=C1CCC(NC(=S)Nc2ccccc2)N1` (stereo not given) reads 99.2% (inactive); that for `NNc1ccc2ccccc2c1`, 98.4% (inactive) and 108% (inactive). In the case of `CCN(CC)CCOC(=O)c1cccnc1` it was 101% (inactive); in that of `C=C(C)[C@@H]1CCC=C2CC[C@]3(C)[C@H](CC[C@@H]4[C@@]5(C)CCCNC(C)(C)[C@@H]5CC[C@]43C)[C@H]21`, 27.7% (inactive); in that of `CN(CCNCc1ccccn1)CCNCc1ccccn1`, 6% (active). On to `Cc1ccc(C2=Nc3c(N)ncnc3NC(c3cccc(Nc4ccnc5cc(C(F)(F)F)ccc45)c3)C2)cc1` (stereo not given), for which the growth is 0.514% (active).

The record behind these values is PubChem BioAssay (NCI).
